For 40 compounds, viability results are on record in PubChem BioAssay.

The test in a line: reducers of endogenous Her2 protein level, primary screen, SKBR3 breast tumor cells, AlphaScreen, ATP viability (AID 461).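 Also: percent of carrier control wells set as 100% viability.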 The conditions noted are these: 18-24 h, measured here: SKBR3 viability, ATP luminescence, at 10 µM. On the technique in general: Alpha assays give light when donor and acceptor beads are brought close together.
The viability is a read-out of living cells in per cent, often relative to untreated cells. Consider `O=C1OCCC1NC1=NCCC1` (stereo not given), for which the viability is 92%.

On to `CN1C(=O)N(C)C(=O)C2(Cc3ccccc3N3CCOCC32)C1=O` (stereo not given), for which the viability turned out to be 104%.

For the compound `O=c1[nH]c(=O)n(Cc2ccco2)c(O)c1C=NCCCn1ccnc1`, the viability was 88.5%.

Consider `CC1CCC(C(=O)NC(C(=O)N2CCC3(CC2)OCCO3)C(C)C)CC1` (stereo not given), for which the viability was determined as 96.5%.

On to `COc1ccccc1N1CCN(Cc2cccc(OC)c2O)CC1`, for which the viability came out at 89%.

Regarding `O=C1CC(c2ccccc2)CC(O)=C1C=NCCN1CCN(C(=O)Cc2ccccc2)CC1` (stereo not given), the viability is 122%.

As to `OCCOCC#CCN1CCOCC1`, the viability was 102%.

In the case of `NC(=O)CSP(=O)(c1ccccc1)c1ccccc1`, the viability stood at 94%.

As to `CC1(C)C(c2ccccc2)=NC(c2cccnc2)N1O` (stereo not given), the viability worked out at 106%.

On to `CCCCCCC(N)CC(=O)O` (stereo not given), for which the viability is 106%.

For the compound `CCN(CC)CCN=Cc1c(O)n(CCC2=CCCCC2)c(=O)[nH]c1=O`, the viability worked out at 90.5%.

With `CCN1c2nc3c(C)cccn3c(=O)c2CC2(C(=O)N(C)C(=O)N(C)C2=O)C1C` (stereo not given), the viability was found to be 101%.

With `C=CCn1c(O)c(C=NCCN(C)C)c(=O)[nH]c1=O`, the viability was found to be 97.5%.

In the case of `Cc1ccccc1NC1=NCCCS1`, the viability turned out to be 106%.

With `CN1CCC(N(C)c2ncnc3ccc(Br)cc23)CC1`, the viability came out at 100%.

Consider `O=c1[nH]c(=O)n(Cc2ccccc2)c(O)c1C=NCCCO`, for which the viability is 100%.

Turning to `O=C1CC(N2CCC(n3c(=O)[nH]c4ccccc43)CC2)C(=O)N1c1ccc(F)cc1` (stereo not given), the viability worked out at 93.5%.

Take `Cc1cc(NC(=O)COC(=O)c2c(C)nn(Cc3ccccc3)c2Cl)no1`: the viability came out at 96%.

Regarding `CN(C)c1cc(N)c2c(n1)CCC2` (tested in a mixture with another compound), the viability worked out at 113%.

Turning to `c1ccc(C2CC3CC(c4ccco4)N2O3)cc1` (stereo not given), the viability turned out to be 93%.

On to `c1cncc(CNC2=NCCCCC2)c1`, for which the viability came out at 80.5%.

On to `C=CCn1c(O)c(C(C)=NCc2cccnc2)c(=O)[nH]c1=O`, for which the viability was determined as 104%.

Turning to `NCCc1ccc(O)cc1`, the viability stood at 112%.

As for `COc1ccc(C(=O)C(C)(C)NO)cc1`, the viability amounted to 108%.

With `CCOC(=O)c1cccc([P+](=O)O)c1`, the viability was 92.5%.

Take `O=C(CCCOc1ccc(Cl)cc1Cl)N1CCC2(CC1)OCCO2`: the viability worked out at 106%.

With `CCCCOc1ccc(CN2CCN(CCO)CC2)cc1`, the viability was determined as 74%.

For the compound `CSc1ccc(CNC2CN3CCC2CC3)cc1` (stereo not given), the viability was 89.5%.

Regarding `CCCCn1c(O)c(C(C)=NCCc2ccccc2)c(=O)[nH]c1=O`, the viability worked out at 88.5%.

With `O=C(c1sc2ccccc2c1Cl)N1CCC2(CC1)OCCO2`, the viability stood at 90.5%.

`N#Cc1ccccc1Cn1cc(C(=O)c2ccco2)c2ccccc21`: the viability was 98.5%.

With `COc1ccc(CC2C(=O)NC(=O)NC2=O)c(OC)c1`, the viability amounted to 96.5%.

With `CCCCn1c(O)c(C(CC)=Nc2cccc(C(=O)O)c2)c(=O)[nH]c1=O`, the viability amounted to 97.5%.

In the case of `COc1cc(C2NCc3ccccc3-n3cccc32)ccc1O` (stereo not given), the viability turned out to be 104%.

Regarding `Cc1ccc(CS(=O)(=O)CCC(=O)N2CCC3(CC2)OCCO3)cc1`, the viability came out at 106%.

Regarding `COc1cc(/C=N/n2cnnc2)ccc1OC(=O)N(C)C`, the viability is 97%.

Take `CC#CP(=O)(OCC)C(O)(c1ccccc1)C(F)(F)F` (stereo not given): the viability turned out to be 91%.

Consider `CCOC(=O)C(O)(c1ccc(N(CC)C(=O)OC)cc1)C(F)(F)F` (stereo not given), for which the viability amounted to 99.5%.

Consider `CC(C)(C)C(O)C(Oc1ccc(Cl)cc1)n1cncn1` (stereo not given), for which the viability is 86.5%.

Turning to `COC(=O)c1c(C)n(Cc2ccc3c(c2)OCO3)c2ccc(O)cc12`, the viability was 116%.
